Test results published in PubChem BioAssay AID1032 (The Scripps Research Institute Molecular Screening Center, 2008).
About 670 (0.34%) of roughly 200,000 compounds were called active. Cut-off read from the data, not from the text of the source: active = activation above about 22%; inactive = the rest. Only a selection was taken, and actives are over-represented in it overall.

target: Peroxisome proliferator-activated receptor gamma (Homo sapiens) (UniProt P37231); assay: agonists of PPARg-SRC-2 recruitment, primary screen, biochemical, HTS (AID 1032); conditions: PPARgamma LBD-SRC-2 recruitment, at 8 µM, stronger effect = higher value;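 note: 0% = vehicle and 100% = reference agonist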
Sequence (P37231 whole entry, looked up, the tested form may be a part): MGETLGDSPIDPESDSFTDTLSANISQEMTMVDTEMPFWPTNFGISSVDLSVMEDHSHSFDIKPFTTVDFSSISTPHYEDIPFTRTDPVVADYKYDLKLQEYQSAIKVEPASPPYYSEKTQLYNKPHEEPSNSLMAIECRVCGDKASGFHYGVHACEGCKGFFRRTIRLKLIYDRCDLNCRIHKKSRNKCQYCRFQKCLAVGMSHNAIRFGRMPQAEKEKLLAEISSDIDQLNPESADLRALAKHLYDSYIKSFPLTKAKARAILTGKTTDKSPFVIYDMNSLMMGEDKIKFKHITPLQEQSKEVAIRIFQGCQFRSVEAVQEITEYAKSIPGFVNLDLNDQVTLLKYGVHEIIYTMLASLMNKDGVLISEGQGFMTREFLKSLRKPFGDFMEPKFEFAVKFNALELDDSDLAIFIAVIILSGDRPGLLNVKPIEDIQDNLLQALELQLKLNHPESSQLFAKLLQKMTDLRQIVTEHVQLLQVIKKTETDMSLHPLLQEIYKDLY

Row | Compound | activation
1 | COc1ccc(CN2C(=O)NC(=O)/C(=C\c3ccc(OC)c(OC)c3OC)C2=O)cc1 | 11% (inactive)
2 | CCN1CCN(c2ccc([N+](=O)[O-])cc2C#N)CC1 | 6.97% (inactive)
3 | CC(C)CN1CCN(Cc2ccccc2C(F)(F)F)CC1CCO (stereo not given) | -9.41% (inactive)
4 | CSC1=NP(=S)(SC)N(C)c2nc3n(c21)CCC3 (stereo not given) | 76.2% (active)
5 | Cc1cccc2c(CCN)c[nH]c12 | 0.78% (inactive)
6 | CN(C)/C=C(\C=[N+](C)C)c1[nH]ncc1[N+](=O)[O-] | 3.67% (inactive)
7 | O=C(Cc1ccccc1[N+](=O)[O-])N1CCN(Cc2ccc3c(c2)OCO3)CC1 | 0.02% (inactive)
8 | Cc1ccsc1C(=O)C1CCCN(Cc2ccc(O)cc2)C1 (stereo not given) | 4.16% (inactive)
9 | O=C1NC(=O)N(c2ccccc2)C(=O)/C1=C/c1ccc([N+](=O)[O-])s1 | 0.92% (inactive)
10 | COc1cc(-n2c(=S)[nH]c3ccc(C)cc3c2=O)c(Cl)cc1Cl | 24.8% (active)
